Source: PubChem (National Center for Advancing Translational Sciences (NCATS))
KDM5B inh = KDM5B demethylase inhibition; Q9UGL1; KDM5B demethylase, FDH-coupled NADH fluorescence (FDH is formaldehyde dehydrogenase); Potency, µM (titrated, usually from 57.7 µM), most hits filed as inhibitors; hit rate 2.6% among 220,000; note: potency is the fitted concentration of half-maximal effect; 0% is about no effect; nearly all actives have a fitted effect of over 70% in size
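Coupled FDH/NAD⁺ fluorescence readout. KDM5BΔAP 200 nM final; compound titration, 10 min RT preincubation; substrate mix 12.5 µM H3K4me3, 25 µM 2-OG, 50 µM Fe(II), 100 µM ascorbate, 0.25 mM NAD⁺, 0.25 U/mL FDH; ΔRFU over 30 min.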
IP6K1 inh = IP6K1 kinase inhibition | hit rate 0.81% among 140,000 | activity change, % (series mostly up to about 58 µM) | Q92551 | IP6K1 kinase, ADP-Glo luminescence, 2 h; active compounds read low; in the data active = activity change below about -25%; note: % is set by controls: 0 for no effect and ±100 for the full control effect
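ADP-Glo luminescence measures ADP made by human IP6K1 during a 2 h RT reaction with ATP/IP6 (mix at 1.3 mM/130 uM); top library doses 57.5 and 19.1 uM final.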
IP6K1 conf = confirmation of human IP6K1 inhibitors; shares compounds with IP6K1 inh; recombinant IP6K1 kinase, ADP-Glo luminescence, 2 h; Potency, µM (top dose mostly 49 µM), inactives show at the top dose activity change, negative = inhibition, actives largely listed as inhibitors; hit rate 13% among 1,200; note: potency is the fitted concentration of half-maximal effect; % is set by controls: 0 for no effect and ±100 for the full control effect; nearly all actives have a fitted effect of over 65% in size
The depositor's hits bear a star; i = inactive; ? = inconclusive; . = not tested or not shown. In the library only some 2.8% were active in any assay of this set; here they are far more common. Unless noted, calls come from the whole dose curve; as a rule, active = well fitted inhibition curve with a large enough effect; inconclusive = small, poorly fitted or top-dose-only effect; inactive = no such curve, though single readings can be large or run the other way.

SMILES	KDM5B inh	IP6K1 inh	IP6K1 conf
COc1ccc(Cl)cc1C(=O)NCc1nnc2cc(-c3nc(C4CC4)no3)ccn12	?	6	.
O[C@]1(c2ccccc2)CCN(Cc2ccco2)C[C@H]1N1CCCC1	?	18	.
O=C(Nc1ccc(N2CCOCC2)c(C(=O)O)c1)c1ccc(Br)cc1	?	-33*	?
O=C(NCCN1CCOCC1)c1ccc2nccn2c1	.	17	.
CNC(=O)N1CCC(C2CCN(C(=O)c3cnn(C)c3)C2)CC1 (stereo not drawn)	i	-1	.
COc1nccnc1NS(=O)(=O)c1ccc(N)cc1	.	6	.
CCC(=O)N1CCCC(Cc2nc(C3CCOCC3)no2)C1 (stereo not drawn)	i	4	.
CCCNC(=O)N1CCCC2(CCC(=O)N(CCc3cnc[nH]3)C2)C1 (stereo not drawn)	i	3	.
O=C(NC1CCN(c2cc(-c3ccccc3)[nH]n2)CC1)c1ccccc1	i	12	.
CCCOc1cccc(C(=O)N2CCN(C(=O)C3CCCO3)CC2)c1 (stereo not drawn)	i	.	.
COc1cc(Nc2ccc([N+](=O)[O-])cc2C(=O)O)cc2ccccc12	.	-25*	?
COc1cccc(CCC(=O)N2C[C@@H]3CC[C@H](C2)N(CC2CCC2)C3=O)c1	i	-31*	-11%
CCOC(=O)c1oc2c(c1C)-c1nn(Cc3ccc(Cl)cc3)cc1CC2	?	-38*	?
COc1ccc(-c2cc(-c3c(C)noc3C)c3cncn3c2)cn1	?	-15	.
NCCNC(=O)c1ccc(Cl)cn1	.	20	.
COc1ccccc1-c1cccc(C(=O)N2CCC[C@H]2C(=O)NCCCc2ccccc2)c1	.	-6	.
Cn1cnnc1SCC(=O)Nc1cc(C(=O)O)cc(C(=O)O)c1	i	-30*	-3%
C[C@@H]1C(=O)O[C@H](C)[C@H]1C[C@@H](O)[C@](C)(O)[C@H]1CC[C@@]2(O)C3=CC(=O)[C@@H]4C[C@@H](O)[C@@H](O)C[C@]4(C)C3CC[C@]12C (stereo partly drawn)	.	11	.
CN1CCN(c2cc(=O)c3ccnc(N4CCN(c5ccccn5)CC4)c3o2)CC1	i	-26*	-27%
CCn1nccc1C(=O)N1CCC(F)(c2nc(-c3ccncc3)no2)CC1	i	-8	.
COCCNC(=O)C1CCCN(c2nccc(Nc3ccccc3OC)n2)C1 (stereo not drawn)	.	19	.
CCC(=O)N1CCc2cc(OC)c(OC)cc2C1COc1ccc2c(C)cc(=O)oc2c1 (stereo not drawn)	i	-31*	-3%
COc1cccc(C2CNC(=O)c3nc(Cn4nc(C)c(C)c4C)[nH]c3C2)c1 (stereo not drawn)	i	-2	.
Cn1ncc(N2CCC(C(=O)NCc3cc(F)ccc3F)C2)cc1=O (stereo not drawn)	i	-9	.
COc1ccccc1-c1ccc(C(=O)N2CCC(C(=O)NCC(F)(F)F)CC2)cc1	.	4	.
SMILES	KDM5B inh	IP6K1 inh	IP6K1 conf
CC(=O)Nc1cccc(-c2nc(-c3ccccc3)no2)c1	i	-15	.
Cc1cnn(CCC(=O)N2CCCCCCNC(=O)CC2)c1	i	-18	.
CC(C)N(CCC(=O)c1ccc2ccccc2c1)Cc1ccccc1	.	-12	9.2µM*
CN(C)CC(=O)N1Cc2ccccc2CC2(CCN(CC3CCNCC3)C2)C1 (stereo not drawn)	i	-27*	?
COC(=O)c1ccc(NC(=O)CN(C)S(=O)(=O)c2ccc(Br)s2)cc1	i	-45*	?
COc1cccc(C(O)c2nc(C(=O)Nc3ccc(OC)c(OC)c3)c(C)o2)c1 (stereo not drawn)	i	-13	.
COc1ccccc1-c1noc(-c2ccc(N3CCC(C)CC3)c([N+](=O)[O-])c2)n1	i	9	.
COCCn1c(SCCOc2cccc(Br)c2)nnc1-c1ccncc1	i	.	.
O=C(c1ccc(Cl)cc1)N1CCC([C@@H]2CNC[C@H]2CO)CC1	i	16	.
COCCNC(=O)c1ccc(-c2ccc(N3CCCCCC3)nc2)cc1	?	-13	.
COc1ccc(NCc2cc3cc4c(cc3n(CC(=O)Nc3cc(C)ccc3C)c2=O)OCCO4)cc1	i	7	.
Cc1ccc(-c2nnc(C3CN(C(=O)c4cccc(F)c4)CC34CCOCC4)o2)cc1 (stereo not drawn)	i	12	.
Cn1cc(Cl)cc1C(=O)N[C@H](C1CCNCC1)C1CC(O)C1 (stereo partly drawn)	i	-5	.
Cn1ncc2c(C(=O)N3CCOCC3)cc(-c3cccc(F)c3)nc21	.	23	.
COc1ccc(S(=O)(=O)NCc2nc3nc(C)cc(C)n3n2)cc1	i	6	.
Cn1ccc2c(C(=O)NCCc3cnc[nH]3)nc(-c3ccccc3)cc21	i	7	.
COc1cccc(NC(=O)c2ccc3c(c2)NC(C)(CCCCN2CCOCC2)CO3)c1 (stereo not drawn)	?	-11	.
O=Cc1ccc(-c2ccc(C(=O)O)cn2)cc1	22µM*	-27*	6%
COc1ccc2cc(C3CN(CCC(=O)NC(C)(C)C)CCO3)ccc2c1 (stereo not drawn)	?	22	.
Cc1ccc(OCc2ccc(-c3nc(C#N)c(N4CCN(c5cccc(Cl)c5)CC4)o3)o2)cc1	i	-34*	-3%
COc1ccc(CN2CCc3nc(C(C)C)nc(-c4ccc(Cl)cc4)c3CC2)cc1	?	0	.
O=C(c1cccs1)N1CCCn2cc(-c3ccc4c(c3)OCO4)nc21	?	-8	.
COc1cccc(CC(=O)N2CCC3(CC2)CN(c2ncccn2)CC3CO)c1 (stereo not drawn)	?	5	.
CN(C)C(=O)c1cccnc1OC1CCNCC1	?	12	.
CCC(CC)C(=O)Nc1ccccc1C(C)CC (stereo not drawn)	i	.	.
SMILES	KDM5B inh	IP6K1 inh	IP6K1 conf
Cc1cccc(OCC(=O)N[C@@H]2CN(c3ncccn3)C[C@H]2CO)c1	?	1	.
CN1CCC(Nc2nc(Nc3ccc(Oc4ccccc4)cc3)c3c(=O)[nH]cc(Br)c3n2)CC1	.	-41*	?
Cc1nc2cc(F)cc(C(=O)O)c2nc1C	i	.	.
Cc1ccc(C)c2c(N)c3c(nc12)CCCC3	i	.	.
Nc1nc2c(c(N3CC[C@@H](N)C3)n1)CCCc1ccccc1-2	.	23	.
Cc1ccccc1-c1ncnn1-c1sc2c(c1C#N)CCCCC2	i	-6	.
O=C(NCc1ccc2c(c1)CCN2C(=O)c1ccncc1)c1ccccc1F	i	-30*	-23%
CC(C)Oc1cccc(-c2nnc(CCC(=O)NCCc3cccs3)c(=O)[nH]2)c1	i	-27*	?
CCn1cnc2c(=O)oc3ccc(S(=O)(=O)N4CCN(c5cc(C)ccc5C)CC4)cc3c21	i	-28*	-20%
N#CCc1ccc(OCc2cccc(N)c2)cc1	i	.	.
O=C(O)c1cccc(NC(=O)c2cccc(S(=O)(=O)Nc3cccc(F)c3)c2)c1	i	-11	.
